# Only a selection was taken, and hits are over-represented in it overall.
# HTT ATP protect: cytoprotection in Huntington HTT-Q103 PC12 cell model; PC12 HTT-Q103 induced, cytoprotection, ATP luminescence, 40 h; Potency, µM (series often up to 56.4 µM), inactives show cytoprotection (ATP increase), actives largely listed as activators; 230,000 compounds, 0.14% hits; also: % of control where 0% means no effect; nearly all actives have a fitted effect of over 45% in size
#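 PC12 cells stably carrying ecdysone-inducible Htt exon 1 (Q103)–GFP were induced with 100 nM tebufenozide (final) alongside library compounds in a dose series. Cytoprotection was scored as retained ATP by ATPlite luminescence.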
# Epigenetic derep: derepresses silenced GFP reporter in murine cells; murine LDR cells, GFP reporter derepression, 30 h; Potency, µM (series often up to 53.9 µM), for the others: top-dose GFP activation, most hits filed as activators; 280,000 compounds, 0.2% hits; AID 1865; also: % of control where 0% means no effect; nearly all actives have a fitted effect of over 60% in size
#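 Reporter derepression read as number of fluorescent GFP-positive objects, 20-120 um in size, counted by laser-scanning cytometer. Mouse LDR line with an epigenetically silenced CMV-GFP locus; compound incubation 30 h, 37 C.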
# HTT aggregate: inhibitors of mutant huntingtin aggregate formation in PC12 cells. PC12 HttQ103-GFP aggregates, Acumen cytometry, 40 h. Potency, µM (doses to about 46.1 µM), without a hit: at the highest dose activity change, negative = inhibition, actives largely listed as inhibitors. 220,000 compounds, 1.1% hits. AID 1688; also: % is scaled to controls: 0 for no effect and ±100 for the full control effect; nearly all actives have a fitted effect of over 60% in size
#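 Compounds (qHTS titration) were added to PC12 cells expressing an ecdysone-driven HTT exon 1 Q103–GFP fusion after induction with 100 nM tebufenozide. Aggregate formation was measured as GFP objects in cell lysates.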
# PINK1 expr mod: changes PINK1 expression. PINK1 immunofluorescence, high-content cytometry, 24 h. Potency, µM (series often up to 76.6 µM), for the others: at the highest dose activation (PINK1 increase), most hits filed as activators. AID 624263. 410,000 compounds, 0.2% hits; active = well fitted activation curve with a large enough effect; inconclusive = small, poorly fitted or top-dose-only effect; cell line not stated here; also: % of control where 0% means no effect; nearly all actives have a fitted effect of over 65% in size
#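 Stable cell line, 250 cells/well, 12 h attachment; compounds pinned at 5 concentrations, 24 h; CCCP control. Fixed with nuclear dye, primary antibodies 12 h at 10 degrees C, secondary plus cell stain; laser-scanning cytometer read.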
# Apoferritin bind: candidate novel general anesthetic via apoferritin binding; Potency, µM (titrated, usually from 77.5 µM), for inactives: at the top dose activity change, negative = displacement, hits mostly inhibitors; apoferritin/1-aminoanthracene competitive binding, fluorescence; P02791; 350,000 compounds, 0.074% hits; also: % is scaled to controls: 0 for no effect and ±100 for the full control effect; nearly all actives have a fitted effect of over 20% in size
# Target sequence (P02791 2-175 limits assumed): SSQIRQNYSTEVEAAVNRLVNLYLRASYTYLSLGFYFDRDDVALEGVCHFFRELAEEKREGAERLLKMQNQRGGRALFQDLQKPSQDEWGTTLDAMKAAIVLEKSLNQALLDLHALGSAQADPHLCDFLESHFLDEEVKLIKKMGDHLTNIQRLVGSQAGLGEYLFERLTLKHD
#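 Steps: apoferritin (10 uM) was premixed with half-saturated 1-AMA in PBS, compounds were pin-transferred, plates stood 10 min at room temperature, fluorescence was read at 380/535 nm, and curves were fitted with a Hill equation.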
# PTAP TSG101 blk: blocks PTAP/TSG101 interaction to inhibit HIV-1 budding; Q99816; Fluorescence polarization, FITC-PTAP peptide / Tsg101 binding; Potency, µM (series often up to 115 µM), for inactives: at the highest dose activity change, negative = inhibition, usual class: inhibitors; 340,000 tested, under 10 active; AID 493005; active = well fitted inhibition curve with a large enough effect in the main read-out, with a control signal flat, not every such curve was filed as active; inconclusive = small, poorly fitted or top-dose-only effect, or effect the other way, or a change in a side signal; inactive = no such curve, though single readings can be large or run the other way; also: % of control where 0% means no effect
# Target sequence (Q99816 whole entry, looked up): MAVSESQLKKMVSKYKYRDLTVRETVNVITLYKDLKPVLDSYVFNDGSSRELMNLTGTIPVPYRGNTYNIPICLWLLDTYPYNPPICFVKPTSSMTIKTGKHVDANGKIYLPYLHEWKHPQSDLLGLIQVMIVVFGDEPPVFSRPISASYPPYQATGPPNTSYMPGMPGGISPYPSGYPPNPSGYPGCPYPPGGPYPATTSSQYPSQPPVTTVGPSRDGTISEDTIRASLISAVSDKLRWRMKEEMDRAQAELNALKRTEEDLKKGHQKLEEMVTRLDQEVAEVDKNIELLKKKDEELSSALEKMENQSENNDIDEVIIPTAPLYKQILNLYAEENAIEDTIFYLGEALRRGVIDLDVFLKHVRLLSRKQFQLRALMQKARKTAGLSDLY
#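 Steps: Tsg101 binding domain dispensed (10 uM final), compounds pinned in DMSO, FITC-labeled PTAP-motif peptide added (50 nM final); after 20 min binding at room temperature, polarization measured.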
# Numbers without * were called inactive; i = inactive; ? = inconclusive; · = no result given; ! = a repeat was not active; [ ] = remark or other dose. Unless noted, calls follow the shape of the dose curve; as a rule, active = well fitted curve in the direction sought with a large enough effect; inconclusive = small, poorly fitted or top-dose-only effect, or another doubt; inactive = no such curve, though single readings can be large; an effect the other way counts as inactive or inconclusive. Potency is read from the fitted curve at half-maximal effect.
SMILES,HTT ATP protect,Epigenetic derep,HTT aggregate,PINK1 expr mod,Apoferritin bind,PTAP TSG101 blk
Cc1cc([N+](C)(C)C)cc(C)c1/C=C/c1ccnc2ccccc12,·,·,·,1.6%,·,·
CCCCN1C=CC(=C2N=c3cccc([N+](=O)[O-])c3=N2)C=C1,23.9%[10 µM],-1.5%,0.891µM*,2.7%,-20.2%,-1.0%
O=C(NC(c1ccccc1)c1cc(Cl)c2cccnc2c1O)c1cccnc1 (centres undefined),-87.8%[10 µM],1.5%,3.98µM*,·,-7.1%,·
COc1ccc(CN2CCN(C(C)=O)CC2)cc1OC1CCN(C(=O)c2ccc3ccccc3n2)CC1,·,·,·,0.0%,·,·
CCn1nc([N+](=O)[O-])c(C(C#N)c2nc3ccccc3n2C)c(Cl)c1=O (centres undefined),11.1%[10 µM],0.0%,9.7%,-1.5%,-16.0%,-14.0%
CCC1CN(CCC(=O)N2CCCN(C(=O)c3ccco3)CC2)Cc2cc(OC)ccc2O1 (centres undefined),·,·,·,0.4%,·,·
Cc1ccccc1Cn1ccc(=NCc2ccccc2)cc1,·,-0.1%,17.8µM*,0.1%,-5.5%,-0.7%
Cc1nc2ccccc2c(=O)n1/N=C/c1ccc(O)cc1O,-120.5%,5.7%,9.0%[9.22 µM],1.9%,-11.3%,1.0%
Cc1ccc(-n2ncc3c(NCc4ccco4)ncnc32)cc1C,-61.7%,-0.2%,0.005µM*,0.8%,?,-1.4%
O=C(Cn1c(=O)oc2ccccc21)NCc1ccccc1Cl,·,1.1%,·,-0.7%,-9.1%,·
COc1ccc(C(=O)N/N=C/c2sc3ccccc3c2O)cc1,-80.1%[10 µM],-1.8%,11.2µM*,-0.9%,-3.5%,?
CCc1ccc(/C=C2\CN(CC)Cc3c2nc2ccccc2c3C(=O)O)cc1,-16.4%,15.8µM*,?,0.8%,-8.3%,-12.0%
CSc1nc(N)nc(SCCS(=O)(=O)c2ccc(Cl)cc2)c1C#N,-12.5%[0.074 µM],0.0%,10µM*,?,1.2%,-3.2%
O=C(CNC(=O)c1ccc2c(c1)OCO2)N/N=C(Br)/C=C/c1ccccc1,-23.8%[10 µM],0.0%,15.8%,-2.3%,7.08µM*,-4.4%
O=C1CC(=O)N(CCc2ccccc2)C(=O)N1CCc1ccccc1,-9.1%[0.074 µM],-2.1%,0.398µM*,0.6%,7.1%,-7.3%
Oc1ccc(C=Nc2ccc(N3CCOCC3)cc2)c(O)c1,-21.2%,-1.0%,28.7%,0.0%,-4.3%,7.0%
COc1ccc(N2CCN(C(=O)CSc3nnc4n3C(C)(C)Cc3ccccc3-4)CC2)cc1,-17.4%[1.9 µM],0.9%,?,1.3%[38.3 µM],-4.1%,-5.6%
COc1ccc(C(=O)/C=C/Nc2ccc([N+](=O)[O-])cc2C)cc1OC,-0.2%[10 µM],?,-7.9%,28.2µM*,0.8%,?
Cc1cnc(-n2ncc(C(=O)NCCCc3ccncc3)c2C)nc1-c1ccc(F)cc1,·,·,·,1.0%,·,·
Clc1ccc2c(NCc3ccco3)ncnc2c1,-12.3%,-7.0%,14.1µM*,-1.8%,-2.5%,-2.6%
COc1cccc(CN2CCC(c3nnc(SCC4CCCO4)n3C)CC2)c1O (centres undefined),·,·,·,-0.4%,·,·
O=C1NCCCc2c1oc1ccc(O)cc21,-35.3%,-1.2%,22.4µM*,-12.0%[38.3 µM],-4.2%,-8.2%
COc1ccc(C2(C(=O)NCC3Cc4cccc(-c5cccnc5)c4O3)CCCC2)cc1 (centres undefined),·,·,·,-0.1%,·,·
C=CCNc1ncnc2c1cnn2-c1ccc(C)cc1C,-4.6%[10 µM],0.0%,-27.1%,0.2%,6.7%,-0.7%
Cc1cccc2c1NC1(CCCC1)CC2C (centres undefined),3.6%[10 µM],0.1%,-2.9%[9.22 µM],44.7µM*,5.0%,-6.5%
SMILES,HTT ATP protect,Epigenetic derep,HTT aggregate,PINK1 expr mod,Apoferritin bind,PTAP TSG101 blk
Cn1c(SCc2ccccc2)nnc1C1CCCN(Cc2cccc3ncccc23)C1 (centres undefined),·,·,·,-0.4%,·,·
CCCNc1nc2c(c(=O)n(C)c(=O)n2C)n1Cc1cccc(C)c1,9.6%[10 µM],-1.6%,14.1µM*,0.1%[38.3 µM],-8.2%,-2.5%
COc1ccccc1N1CCN(CCCNc2cc(=O)n(C)c(=O)n2C)CC1,31.6µM*!,2.4%,24.4%,2.6%,1.4%,·
COC(=O)C1CCN(Cc2ccc3c(c2)CN(C(=O)c2cc(C)oc2C)CCO3)CC1,·,·,·,-0.3%,·,·
Clc1ccc(-n2ncc3c(NCc4cccs4)ncnc32)cc1,-33.0%,0.0%,?,·,?,-0.5%
Cc1c(C(=O)N(C)Cc2cccc3ncccc23)cnn1-c1nccc(-c2ccccc2F)n1,·,·,·,0.8%,·,·
Cc1ccc2[nH]c(=O)c(C(c3nnnn3C3CCCC3)N3CCCc4ccccc43)cc2c1 (centres undefined),9.0%[10 µM],0.0%,35.5µM*,5.4%,-15.8%,-2.6%
CCOC(=O)N=Nc1c2ccccc2c2nc3no[nH]c3nc12,-183.0%,0.9%,1.26µM*,-2.4%,-14.8%,0.5%
CCc1ccc(/C=c2\s/c(=C\C(=O)C(C)(C)C)[nH]c2=O)cc1,-18.7%,4.3%,14.1µM*,?,-23.9%,-0.8%
COc1ccccc1N1CCN(Cc2cc(Br)c(O)c3ncccc23)CC1,-49.7%,?,10µM*,?,-13.2%,-0.8%
CC(NC(=O)C1CCOCC1)c1nnc2n1CCN(Cc1ccc3ccccc3c1)CC2 (centres undefined),·,·,·,0.6%,·,·
O=C(O)/C=C/C(O)c1ccc(Cl)cc1 (centres undefined),3.16µM*,-0.2%,·,0.3%,·,1.2%
COc1ccc(S(=O)(=O)Nc2ccccc2C(=O)NCc2ccco2)cc1,-7.7%[10 µM],4.8%,7.7%,5.7%,-3.5%,-7.4%
CCN(CC)c1ccc2nc3c(=O)n(C)c(=O)n(C)c3nc2c1,·,12.6µM*,·,-0.2%,38.3%,·
CC(C)(C)c1ccc(O)c(N=Cc2cccc([N+](=O)[O-])c2)c1,·,·,·,0.4%,·,·
CCN1C/C(=C/c2cccs2)c2nc3ccccc3c(C(=O)O)c2C1,5.2%[10 µM],-1.0%,-11.9%[9.22 µM],1.2%,-4.7%,-14.7%
Cc1cc(C)c2c(N)c3cccc(C)c3nc2n1,·,11.5%,12.6µM*,-3.4%,647.5%,0.3%
CCc1nc(Cl)c(C#N)c2c1CCCC2,1.6%[10 µM],0.0%,11.2µM*,-0.6%,-12.9%,-5.9%
CC(=O)CC1OC(=O)C(Br)=C1NCc1ccccc1 (centres undefined),-141.9%,7.94µM*,?,-2.6%[38.3 µM],-12.9%,-6.7%
CCCNc1nc2c(c(=O)n(C)c(=O)n2C)n1CCc1ccccc1,-37.2%,-1.2%,?,2.6%[38.3 µM],-9.2%,-2.2%
CCCCCn1c(=O)[nH]c2cc(C(=O)N3CCN(Cc4ccc5c(c4)OCO5)CC3)ccc2c1=O,-14.1%,-4.7%,8.91µM*,2.2%,-12.0%,-1.7%
O=S(=O)(Nc1ncccn1)c1ccc(NS(=O)(=O)c2cc(Cl)ccc2Cl)cc1,-33.1%,-1.2%,-16.7%,2.3%,0.0%,-5.1%
COc1ccccc1N1CCN(CCCNc2c(C)c(=O)n(C)c(=O)n2C)CC1,17.9%,-1.2%,·,0.5%,·,10.8%
